# Measured values as given in PubChem BioAssay (Tox21).
# Results filed as inconclusive are left out. Active and inactive are the calls of the source. Calls follow the shape of the dose curve; as a rule, active = well fitted inhibition curve with a large enough effect in the repeat runs; inconclusive = weak or mixed curves; inactive = flat fitted curve, though single readings scatter.
# Assay: qHTS assay to identify small molecule HDAC inhibitors (AID 1259364);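 also: wild-type HCT-116 cells with endogenous class I/II HDAC activity; nearly all actives have a fitted effect of over 45% in size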; as to activity change, negative = inhibition: top concentration of the series differs between compounds
# Conditions: HCT-116 HDAC-Glo I/II luminescence, 2 h; series mostly up to 92.4 µM; activity change, negative = inhibition: at the top concentration
# How it was run: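 Read-out: luminescence of HDAC-Glo I/II reagent, 30 min RT, reflecting class I/II deacetylase activity in whole HCT-116 cells pre-exposed 2 h to DMSO-dissolved compounds.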
# % is scaled to controls: 0 for no effect and ±100 for the full control effect; potency is read from the fitted curve at half-maximal effect.
SMILES,Potency,"activity change, negative = inhibition"
CON(C)C(=O)Nc1ccc(Br)c(Cl)c1,27.3 µM (active),
CON(C)C(=O)Nc1ccc(Br)cc1,24.3 µM (active),
C#CC(C)(C)O,,1.85% (inactive)
ClCCCCCCCl,,-0.566% (inactive)
CNC(=O)Oc1cc(C)c(N(C)C)c(C)c1,,0.69% (inactive)
CCOC(=O)COc1ccc(Cl)cc1Cl,,-4.62% (inactive)
C[C@@H](N)[C@@H](O)c1ccccc1,,2.45% [at 42.5 µM] (inactive)
CC(=NC#N)N(C)Cc1ccc(Cl)nc1,,2.7% (inactive)
CCC(=O)OC1(c2ccccc2)CCN(C)CC1,,6.78% (inactive)
BrCCc1ccccc1,,5.58% (inactive)
CCC1(c2cccc(O)c2)CCCCN(C)C1 (configuration not stated),,16.5% [at 42.5 µM] (inactive)
CN1COCN(Cc2cnc(Cl)s2)/C1=N\[N+](=O)[O-],,-1.52% (inactive)
CCCCS(=O)(=O)Cl,,-1.77% (inactive)
O=C(O)CBr,,2.34% (inactive)
CCCC(C)(COC(N)=O)COC(N)=O,,-18.2% (inactive)
COC1=CC(=O)O[C@@H](/C=C/c2ccccc2)C1,24.7 µM (active),
CC(Cl)(Cl)Cl,,3.85% (inactive)
C=CCN1CC[C@]23CCCC[C@H]2[C@H]1Cc1ccc(O)cc13,,2.6% [at 42.5 µM] (inactive)
Cn1c(N)nc2c3cccnc3ccc21,,-9.98% (inactive)
CCOC(=O)C(SP(=S)(OC)OC)c1ccccc1 (configuration not stated),,-2.56% (inactive)
O=c1[nH]c2ccccc2o1,,-2.63% (inactive)
CC1=C2[C@H]3OC(=O)[C@@H](C)[C@@H]3CC[C@@]2(C)C=CC1=O,,1.2% [at 42.5 µM] (inactive)
O=C(O)C(F)(F)C(F)(F)C(F)(F)C(F)(F)C(F)(F)C(F)(F)F,,-11.9% (inactive)
Cl/C=C/CCl,,-8.33% (inactive)
CC(C)C(C)(N)C#N (configuration not stated),,0.886% (inactive)
CCC(=O)c1ccc(Cl)cc1,,4.2% (inactive)
CCN1CCCC1CNC(=O)C(O)(c1ccccc1)c1ccccc1 (configuration not stated),,-5.85% [at 42.5 µM] (inactive)
